Measurements taken from PubChem BioAssay.
A number with no mark means an inactive call. Active and inactive are the calls of the source.

assay: viability profiling in MM1S myeloma cells – cell-based, resazurin fluorescence, basal, 24 h, PK04 Diversity Set, profiling panel (AID 1174); details: higher = more signal, called active from +8 up or from −8 down;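 also: MM1S multiple myeloma cell line; test concentration not given here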

| Compound | z-score |
| --- | --- |
| CN1CCC(CCCO)=CC1c1ccc(CN2CCCC2)cc1 (centres undefined) | -0.202 |
| C=C[C@H](C)[C@@H](O)c1ccc(O)c2ccccc12 | -1 |
| COCCOC(=O)N1C(=O)[C@@]2(c3cc(C#CC4=CCCCC4)ccc31)[C@H](C(=O)N1CCc3cc(OC)c(OC)cc3C1)[C@H]1C(=O)O[C@H](c3ccccc3)[C@H](c3ccccc3)N1[C@@H]2c1ccccc1OCCO | 0.224 |
| COC(=O)C1=CC(CCCO)=CC(C2CC2)N(Cc2sc3ccccc3c2Cl)C=C1C(=O)OC (centres undefined) | -0.944 |
| NC(=O)NCC#Cc1ccc2c(c1)[C@]1(C(=O)N2)[C@H](C(=O)N2CCCCCCC2)[C@H]2C(=O)O[C@H](c3ccccc3)[C@H](c3ccccc3)N2[C@@H]1c1ccc(OCCO)cc1 | -0.36 |
| COc1ccccc1CN1C(=O)c2ccccc2[C@@H](C(=O)NCCN2CCOCC2)[C@@H]1c1ccc(CO)cc1 | -0.0527 |
| O=c1cccc(C=Cc2ccccc2)o1 | 0.835 |
| C=C[C@@H](COC(C)=O)N(Cc1ccc([N+](=O)[O-])cc1)S(=O)(=O)c1ccc(Br)cc1 | 0.417 |
| CC(C)C(=C=CC[C@@H](O)c1ccccc1OCCO)C[C@@H](O)c1ccccn1 | 0.0716 |
| CCCCC=C[C@@H](NC(=O)c1ccc(C(=O)OC)cc1)c1ccccc1 | 1.13 |
| O=c1oc(-c2ccccc2)nc2cc(Br)ccc12 | 0.0202 |
| C=CC(COC(C)=O)NS(=O)(=O)c1ccc(Br)cc1 (centres undefined) | 0.364 |
| CS(=O)(=O)CCOC(=O)C1=CC(CCCO)=CC(c2cccs2)N(Cc2cc3c(cc2Br)OCO3)C=C1C(=O)OCCS(C)(=O)=O (centres undefined) | 0.209 |
| CCC[C@@H]1C=C(C(=O)O)[C@H](c2ccc(C)cc2)N1S(=O)(=O)c1ccc(C)cc1 | -0.522 |
| CC(C)NC(=O)[C@@H]1c2ccccc2C(=O)N(Cc2ccccc2)[C@H]1c1ccc(CO)cc1 | -0.889 |
| Cc1ccc(S[C@]2(C(=O)NCc3ccccc3)CC(=O)N(Cc3ccccc3)[C@@H]2c2ccc(CO)cc2)cc1 | 0.0206 |
| COC(=O)c1ccc(C(O)C2C=CC3C(=O)N(C)C(=O)C3N2NC(=O)OC(C)(C)C)o1 (centres undefined) | -0.29 |
| COc1ccc(C(=O)Nc2cccc(CN3C(=O)[C@]4(O[C@H](CC(=O)N5CCC[C@H]5CO)[C@@H]([Si](C)(C)c5ccc(OC)cc5)[C@@H]4C)c4ccccc43)c2)cc1 | -2.7 |
| CC(C)Cc1ccc(CN2CC[C@@H](NS(=O)(=O)c3ccccc3)C2)cc1 | -1.73 |
| C=CCC(OC(C)=O)[C@@H]1[C@@H](N(Cc2cccc3ccccc23)C(=O)c2cccc3ccccc23)c2cc(OCCCO)ccc2N1C(=O)c1ccc2ccccc2n1 (some centres undefined) | -0.388 |
| COCCOC(=O)N1C(=O)[C@@]2(c3cc(C#CCNC(N)=O)ccc31)[C@H](c1ccc(OCCO)cc1)N1[C@H](c3ccccc3)[C@H](c3ccccc3)OC(=O)[C@H]1[C@@H]2C(=O)N1CCc2cc(OC)c(OC)cc2C1 | 0.296 |
| O=C1C=CC(=O)[C@@H]2CC(COc3ccccc3)=C3[C@@H](CCc4ccccc4)OB(O)C[C@@H]3[C@H]12 | -0.971 |
| [N-]=[N+]=NCc1ccccc1[C@@H]1OC(c2ccc(OCCCO)cc2)=N[C@]1(Cc1ccccc1N=[N+]=[N-])C(=O)NCc1ccccc1 | -0.0978 |
| NCCCCCCNC(=O)[C@H]1C[C@H]2C(=O)NCC(=O)N2[C@H]1c1cccc(OCCO)c1 | 0.724 |
| CCCCCN1CC=CC23O[C@@H]4/C=C\CCC(C)OC(=O)C4[C@H]2C(=O)N(CCCCCO)[C@@H]3C1=O (some centres undefined) | 0.699 |
| O=C(NCc1ccccc1)[C@]1(CCS(=O)(=O)c2ccccc2)N=C(c2ccc(OCCCO)cc2)O[C@@H]1c1ccccc1 | -0.866 |
| C=CC(=C)C1=CCO[C@@H]1[C@H]1CCCN1S(=O)(=O)c1ccccc1[N+](=O)[O-] | -0.22 |
| COc1ccc(C(=O)Nc2cccc(CN3C(=O)[C@@]4(O[C@@H](CCn5cc(CCO)nn5)[C@H]([Si](C)(C)c5ccc(OC)cc5)[C@H]4C)c4ccccc43)c2)cc1 | -9.07 (active) |
| CCCC[C@H]1OB(O)C[C@H]2C1=C(C)C[C@H]1C(=O)N(Cc3ccccc3)C(=O)[C@H]12 | 0.355 |
